Data on 20 compounds can be found in PubChem BioAssay.

Usually viability stands for a read-out of living cells in per cent, often relative to untreated cells. A word on the inhibition: it is how much of the control response was suppressed.

Inconclusive results are not listed. Activity calls are given as the source filed them.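 The calls were made as follows, unless noted: active = RAM network inhibition above 8.4% in each of two replicates, 3 SD over the compound average; inconclusive = above 8.4% inhibition in only one replicate; inactive = 8.4% inhibition or less in each replicate.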

The nature of experiment [1]: S. cerevisiae growth inhibition in restrictive medium, OD615, pilot screen, restrictive growth control, yeast lifespan reduction project (AID 706;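 active = growth inhibition above a set limit, 3 SD over mean compound inhibition, in both replicates, cut at about 43% in these data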;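 also: modified DeaD lifespan yeast strain shifted to restrictive glucose medium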). Conditions: OD615, 48 h, at 10 µM, stronger effect = higher value.
Experiment [2] is described as follows: doxorubicin toxicity protection in MRP-1 cells – H69AR cells, CellTiter-Glo, duplicate, MRP-1 activator project, pilot screen (AID 807;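 active = viability increase at or above a cutoff of the median across tested compounds plus 3 SD, cut at about 8.5% in these data, passing the limit was not always enough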;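 also: compound pretreatment 18-22 h then 72 h combined with doxorubicin; 0% = doxorubicin alone and 100% = vehicle without doxorubicin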). Conditions: H69AR viability with doxorubicin, CellTiter-Glo luminescence; at 10 µM; stronger effect = higher value.
Experiment [3] in a line: viability of HCT116 without oncogenic beta-catenin – human colon tumor cells, pilot screen (AID 823;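 active = cell viability at or below a set limit in both duplicate runs, the limit being the all-compound median minus 4 SD, cut at about 23% in these data, passing the limit was not always enough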;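 also: 0% = wells killed by 20 µM Hyamine and 100% = untreated DMSO cell wells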). The conditions noted are these: HCT116 beta-catenin knockout viability, CellTiter-Glo, 60 h; at 10 µM; stronger effect = lower value.
The nature of experiment [4]: viability of PTEN-null HCT116 cells – cell-based, HCT116 clonal line, CellTiter-Glo, pilot screen (AID 824;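 active = viability at or below 27.92% in each of two runs, the all-compound median minus 4 SD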;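 also: 0% = 20 µM Hyamine control and 100% = vehicle cell control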). The conditions noted are these: HCT116 PTEN-deleted viability, 60 h, at 10 µM, stronger effect = lower value.
Experiment [5] can be described thus: RAM pathway blockade in budding yeast – dse1pr::URA3 reporter, 5-FOA selection, pilot screen (AID 869;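 active = inhibition over a set limit, the all-compound mean plus 3 SD, in both replicate runs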;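 also: 0% = DMSO wells with no growth and 100% = 10 µM 1-NA-PP1 with full growth; RAM network block rescues cells from 5-FOA so hits raise OD615 growth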). The conditions noted are these: S. cerevisiae dse1pr::URA3 5-FOA growth, OD615, 2 d; at 10 µM; stronger effect = higher value; strain carries analog-sensitive mutant Cbk1 kinase.
Experiment [6] is described as follows: RAM signaling pathway blockade in yeast – S. cerevisiae, Pdr1DBD-CYC8 efflux-inhibited sensitized strain, primary screen (AID 1298).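 Also: 0% = DMSO untreated cells without growth and 100% = 10 µM 1-NA-PP1 full growth; higher means more yeast growth rescued from 5-FOA killing.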 Conditions: S. cerevisiae cbk1-as DSE1-URA3 strain, 5-FOA growth OD615, 2 d; at 50 µM; stronger effect = higher value.
The nature of experiment [7]: S. cerevisiae growth inhibition in permissive medium (OD615), pilot counter-assay for S. cerevisiae lifespan shortening project, permissive growth control (AID 705;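 active = growth inhibition above 25% in both replicates, a cutoff set 3 SD above the mean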). The conditions noted are these: OD615, 24 h, at 10 µM, stronger effect = higher value.
Experiment [8] in a line: Her2 expression decrease, cell viability multiplex – SKBR3 breast tumor cells, AlphaScreen, ATP viability, primary screen (AID 461;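 active = Her2 level under about 52% in both replicate screens, with viability over 70% of control, limit read from the data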;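 as to Her2 level: lower value means less Her2 protein in the cells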;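 as to viability: percent of carrier control wells set as 100% viability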). Conditions: SKBR3 Her2 protein level, 18-24 h, measured here: SKBR3 viability, ATP luminescence, at 10 µM. A general note: Alpha assays give light when donor and acceptor beads are brought close together.
The target in experiment [9] is Receptor tyrosine-protein kinase erbB-2 (Homo sapiens) (UniProt P04626). The experiment is described as above. The conditions noted are these: 18-24 h, at 10 µM, stronger effect = lower value.
Experiment [10] is described as follows: reduced viability of SK-BR-3 breast cancer cells – cell-based, 24 h, human, pilot screen (AID 572;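 active = viability at or below 10% of carrier control in both of two separate runs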;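 also: compound exposure lasted between 18 and 24 h rather than exactly 24 h; 100% = carrier-treated control wells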). Conditions: SK-BR-3 viability, CellTiter-Glo luminescence, at 10 µM, stronger effect = lower value.
Experiment [11] in a line: HUVEC growth inhibition – cell-based, human, primary screen (AID 575;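 active = viability at or below 30% in both replicate assays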;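 also: 100% = median of untreated cell wells with 0.1% DMSO on each plate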). The conditions noted are these: HUVEC proliferation, CellTiter-Glo luminescence, 72 h; at 10 µM; stronger effect = lower value.
A short description of experiment [12]: H69AR cell proliferation blockers – human, duplicate replicates, primary screen (AID 580;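 active = viability at or under a set limit in both replicates, limit being median viability minus 3 SD, cut at about 48% in these data, passing the limit was not always enough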;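 also: 100% = mean luminescence of untreated wells and 0% = no signal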). The conditions noted are these: H69AR lung tumor cells viability, ATP luminescence, 72 h; at 10 µM; stronger effect = lower value.
Experiment [13] in a line: MRP1 drug-resistance reversers in H69AR cells – cell-based, doxorubicin co-treatment, pilot screen (AID 601;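 active = viability loss from added drug above about 55%, and viability with drug at most 40%, in both replicates, limit read from the data, passing the limit was not always enough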). The conditions noted are these: CellTiter-Glo, 72 h, at 10 µM; for differential viability (reversal): stronger effect = higher value. (In general: In ATP-based viability assays light output follows the ATP content of the culture.)
Setting [14] is: H69AR cells + 2 uM doxorubicin, measured here: viability with 2 uM doxorubicin, stronger effect = lower value.
Where [15] appears, read: H69AR cells, compound alone cytotoxicity.

Receptor tyrosine-protein kinase erbB-2 (Homo sapiens), sequence (P04626 whole entry, looked up): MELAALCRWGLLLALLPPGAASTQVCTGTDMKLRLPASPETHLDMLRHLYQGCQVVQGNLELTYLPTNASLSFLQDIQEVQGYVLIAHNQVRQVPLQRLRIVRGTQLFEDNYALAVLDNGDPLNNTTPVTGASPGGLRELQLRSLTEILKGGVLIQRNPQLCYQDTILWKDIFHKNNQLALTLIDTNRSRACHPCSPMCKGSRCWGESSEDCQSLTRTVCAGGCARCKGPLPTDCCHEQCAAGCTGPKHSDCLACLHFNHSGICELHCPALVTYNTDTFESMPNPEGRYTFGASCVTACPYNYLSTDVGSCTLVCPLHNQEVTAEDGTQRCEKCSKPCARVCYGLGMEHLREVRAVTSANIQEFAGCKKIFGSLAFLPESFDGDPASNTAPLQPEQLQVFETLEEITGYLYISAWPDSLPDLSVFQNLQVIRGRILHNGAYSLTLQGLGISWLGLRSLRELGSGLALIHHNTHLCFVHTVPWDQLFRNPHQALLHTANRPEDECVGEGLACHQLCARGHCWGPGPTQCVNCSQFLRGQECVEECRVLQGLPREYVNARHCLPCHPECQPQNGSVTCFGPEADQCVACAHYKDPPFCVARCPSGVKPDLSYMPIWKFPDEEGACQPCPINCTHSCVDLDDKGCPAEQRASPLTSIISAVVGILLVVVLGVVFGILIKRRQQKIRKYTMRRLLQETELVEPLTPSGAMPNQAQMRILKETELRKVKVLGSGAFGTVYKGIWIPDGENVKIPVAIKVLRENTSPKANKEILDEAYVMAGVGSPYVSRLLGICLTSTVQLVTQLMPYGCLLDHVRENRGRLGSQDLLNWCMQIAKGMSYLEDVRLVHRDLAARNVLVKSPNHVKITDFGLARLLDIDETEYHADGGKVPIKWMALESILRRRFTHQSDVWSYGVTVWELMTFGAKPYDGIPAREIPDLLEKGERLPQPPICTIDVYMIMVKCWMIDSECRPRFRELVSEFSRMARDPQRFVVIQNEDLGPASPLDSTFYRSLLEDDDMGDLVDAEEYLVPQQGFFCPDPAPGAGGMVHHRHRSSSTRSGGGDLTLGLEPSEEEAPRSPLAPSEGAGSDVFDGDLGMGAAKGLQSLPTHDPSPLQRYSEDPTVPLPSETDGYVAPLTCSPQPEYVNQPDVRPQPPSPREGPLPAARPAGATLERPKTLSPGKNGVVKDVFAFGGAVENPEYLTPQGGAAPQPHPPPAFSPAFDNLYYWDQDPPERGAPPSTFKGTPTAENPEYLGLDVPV

Consider `CCOC(=O)c1ccc(NC(=O)CSc2nc3c(c(=O)n2CC)SC(C)C3)cc1` (stereo not drawn), for which the growth inhibition in experiment [1] was -18.3% (inactive). The viability increase in [2] was -3.44% (inactive). In addition, the viability in experiment [3] was 84% (inactive); in experiment [4] it was 80.8% (inactive). Moreover, in [5], the inhibition was 0.12% (inactive). For the same compound, the RAM network inhibition in experiment [6] was 3.13% (inactive).
Turning to `O=C(O)C1CC=CCC1C(=O)NCc1cn2ccccc2n1` (stereo not drawn), the growth inhibition in [1] was -15.1% (inactive). Moreover, the viability increase in [2] was -2.16% (inactive). Moreover, the viability was 103% (inactive) in experiment [3] and 96.1% (inactive) in experiment [4]. Further, the inhibition in experiment [5] was 2.84% (inactive). Besides, the RAM network inhibition in experiment [6] was 4.32% (inactive).
For `O=C(O)c1cc2c(s1)-c1ccccc1OC2`, the growth inhibition in [7] was 6.14% (inactive). Besides, the viability increase in experiment [2] is -4.32% (inactive). In addition, the figures for the viability in experiment [3] and in experiment [4] were 96.9% (inactive) and 98.7% (inactive), respectively. Moreover, the inhibition in [5] is 0.165% (inactive). The RAM network inhibition in [6] was -2.9% (inactive).
Turning to `CCC1(C)Cc2nc3sc(C(=O)O)c(N)c3cc2CO1` (stereo not drawn), the growth inhibition in [7] was -4.39% (inactive). Also, the viability increase in experiment [2] is -3.61% (inactive). Moreover, the viability in experiment [3] is 94.2% (inactive). Also, in [5], the inhibition was 1.71% (inactive). Also, the RAM network inhibition in [6] was 6.29% (inactive).
Turning to `Cc1csc(NC(=O)CSc2nnc(Cc3cccn3C)n2CCc2ccccc2)n1`, the growth inhibition in experiment [7] was 11% (inactive). Besides, the viability increase in experiment [2] is -3.58% (inactive). Moreover, the viability is 87.1% (inactive) in experiment [3] and 82.6% (inactive) in experiment [4]. The inhibition in experiment [5] was 0.505% (inactive). In addition, the RAM network inhibition in [6] is 9.43% (inactive).
In the case of `CC(=O)C1=C(C)Nc2cc(C(F)(F)F)ccc2S1`, the growth inhibition in experiment [1] was 27.2% (inactive). Besides, the viability increase in experiment [2] was -1.14% (inactive). Besides, the viability in experiment [3] is 93.6% (inactive); in [4], 85.7% (inactive). In addition, the inhibition in [5] is 1.77% (inactive). For the same compound, in experiment [6], the RAM network inhibition is 4.09% (inactive).
Take `Fc1ccc(-c2nnc3ccc(N4CCc5ccccc5C4)nn23)cc1`: the growth inhibition in experiment [7] was 14.2% (inactive). For the same compound, the viability increase in [2] is -7.99% (inactive). Further, the figures for the viability in experiment [3] and in experiment [4] were 2.21% (active) and 1.42% (active), respectively. In addition, the inhibition in experiment [5] is 2.02% (inactive). In addition, in experiment [6], the RAM network inhibition was 3.14% (inactive).
In the case of `Cc1ccc(S(=O)(=O)Nc2nc(C)cc(NCCN)n2)cc1`, the growth inhibition in experiment [1] was -2.19% (inactive). Further, in experiment [2], the viability increase is -0.98% (inactive). In addition, the viability in experiment [3] is 94.3% (inactive); in experiment [4] it was 88.5% (inactive). Also, the inhibition in experiment [5] is 0.48% (inactive). Besides, the RAM network inhibition in experiment [6] is 2.5% (inactive).
Take `O=C(CSc1ccc2nnc(-c3ccc(Cl)cc3)n2n1)N1CCCC1`: the growth inhibition in experiment [7] is -1.01% (inactive). Moreover, the viability increase in experiment [2] is -3.12% (inactive). Moreover, the viability in [3] was 86.3% (inactive); in experiment [4], 93.1% (inactive). Also, the inhibition in experiment [5] is 1.32% (inactive). The RAM network inhibition in experiment [6] was 4.24% (inactive).
Take `O=C(CSc1nnc(-c2ccccn2)n1Cc1ccco1)c1ccccc1`: in experiment [7], the growth inhibition was 0.135% (inactive). Besides, the viability increase in experiment [2] was -3.34% (inactive). Besides, the viability in experiment [3] was 98.1% (inactive); in experiment [4], 95.2% (inactive). Further, the inhibition in [5] is 0.485% (inactive). The RAM network inhibition in experiment [6] is 7.41% (inactive).
As for `CCOC(=O)CNC(=O)CSc1nnc(-c2ccco2)n1Cc1ccco1`, the growth inhibition in experiment [7] is 6.66% (inactive). The viability increase in experiment [2] was -2.83% (inactive). The viability in [3] was 97.2% (inactive); in [4], 98.2% (inactive). Besides, in [5], the inhibition was 0.765% (inactive). The RAM network inhibition in experiment [6] is 3.76% (inactive).
As for `Cc1ccc(OCC(=O)Nc2cc(-c3nn4c(C)nnc4s3)ccc2C)cc1`, in experiment [7], the growth inhibition was 0.12% (inactive). Besides, in [2], the viability increase was -4.09% (inactive). Further, the viability was 93.7% (inactive) in experiment [3] and 88% (inactive) in experiment [4]. Further, the inhibition in experiment [5] was 3.09% (inactive). Also, the RAM network inhibition in [6] was 10.7% (inactive).
As to `CCOc1cccc(C(=O)Nc2cc(-c3nn4c(C)nnc4s3)ccc2C)c1`, the growth inhibition in [7] is 9.19% (inactive). In experiment [2], the viability increase was -4.79% (inactive). Moreover, the viability was 100% (inactive) in experiment [3] and 93.6% (inactive) in [4]. Besides, the inhibition in experiment [5] was 0.07% (inactive). In addition, the RAM network inhibition in experiment [6] was 2.22% (inactive).
Turning to `CCN1CCN(C(=O)C(NS(=O)(=O)c2ccc3nc(C)sc3c2)C(C)C)CC1` (stereo not drawn), the growth inhibition in [7] is -15.9% (inactive). The viability increase in experiment [2] was -0.67% (inactive). Also, the viability in experiment [3] is 99.4% (inactive); in experiment [4], 95.2% (inactive). The inhibition in [5] is 0.845% (inactive). The RAM network inhibition in experiment [6] was -0.04% (inactive).
In the case of `COc1cc(C2CC(=O)N3CN(Cc4ccco4)CSC3=C2C#N)ccc1OCc1ccccc1` (stereo not drawn), the growth inhibition in experiment [7] was 7.01% (inactive). The viability increase in [2] was -5.42% (inactive). Also, the viability was 77.8% (inactive) in experiment [3] and 83.5% (inactive) in experiment [4]. Moreover, the inhibition in experiment [5] was 1.65% (inactive). For the same compound, in experiment [6], the RAM network inhibition is 2.55% (inactive).
As to `O=C(CSc1nnc(Cn2c(=O)sc3ccccc32)n1CCc1ccccc1)N1CCCC1`, the growth inhibition in experiment [7] is 2.63% (inactive). Further, the viability increase in experiment [2] was -3.62% (inactive). The results for the viability in experiment [3] and in experiment [4] were 97.9% (inactive) and 94.9% (inactive), respectively. In addition, in experiment [5], the inhibition is 2.82% (inactive). For the same compound, the RAM network inhibition in [6] is 7.13% (inactive).
As for `CCN1CCN(C(=O)CS(=O)Cc2nc(-c3ccc(OC)cc3)oc2C)CC1` (stereo not drawn), the growth inhibition in experiment [1] was -7.22% (inactive). Further, in experiment [2], the viability increase is -0.78% (inactive). Besides, the figures for the viability in [3] and in experiment [4] were 104% (inactive) and 100% (inactive), respectively. Besides, the inhibition in [5] is 0.945% (inactive). The RAM network inhibition in [6] was 1.04% (inactive).
Take `COc1ccccc1C(=O)Nc1cc(-c2nn3c(C)nnc3s2)ccc1C`: in [7], the growth inhibition is 12.8% (inactive). The viability increase in experiment [2] was -3.73% (inactive). The viability in experiment [3] is 114% (inactive); in experiment [4], 97.8% (inactive). In addition, the inhibition in experiment [5] is 1.22% (inactive). Moreover, the RAM network inhibition in experiment [6] was 4.87% (inactive).
As for `CCCCC1C(=O)N(c2ccccc2)N(c2ccccc2)C1=O`, the viability in experiment [8] was 99%; in experiment [10], 99% (inactive); in experiment [11], 99.1% (inactive); in experiment [12] it was 98.5% (inactive); in experiment [13] (setting [14]) it was 91.1%; in experiment [13] (setting [15]), 98.5%. In addition, the Her2 level in experiment [9] is 90.5% (inactive). In addition, the differential viability (reversal) in experiment [13] (H69AR cells + 2 uM doxorubicin) is 7.41% (inactive).
`CC(=O)Oc1cc(C(C)C)c(OCCN(C)C)cc1C`: the viability in experiment [8] was 96.5%; in [10], 96.5% (inactive); in [11], 105% (inactive); in [12], 99% (inactive); in experiment [13] (setting [14]), 97.8%; in experiment [13] (setting [15]), 99%. In addition, in [9], the Her2 level was 118% (inactive). In addition, the differential viability (reversal) in [13] (H69AR cells + 2 uM doxorubicin) is 1.28% (inactive).
